# PubChem BioAssay (NCI)
# About 83,000 compounds went through this panel and 20% of them were active in at least one assay; those are over-represented in the sample as a whole.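 Activity criterion: percent growth below 10, measured after cells in 96-well plates were exposed to a single compound concentration for 48 hours.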 Values without a mark were called inactive. Calls of active or inactive are those of the source.
# Experiments:
# Assay in all cases: NCI-60 one-dose screen, 48 h (100 = growth as untreated, 0 = no growth, -100 = all killed)
# HCT-15 colon = settings: 10 µM unless noted
# HT29 colon = settings: 10 µM unless noted
# SNB-75 CNS = settings: 10 µM unless noted
# SNB-19 CNS = settings: 10 µM unless noted
# U251 CNS = settings: 10 µM unless noted
# PC-3 prostate = settings: 10 µM unless noted
# SK-MEL-5 melanoma = settings: 10 µM unless noted
# UACC-62 melanoma = settings: 10 µM unless noted
# LOX IMVI melanoma = settings: 10 µM unless noted
# SK-MEL-28 melanoma = settings: 10 µM unless noted
# SK-MEL-2 melanoma = settings: 10 µM
# EKVX NSCLC = settings: 10 µM unless noted
# SN12C renal = settings: 10 µM unless noted
# UO-31 renal = settings: 10 µM unless noted
# TK-10 renal = settings: 10 µM unless noted
# ACHN renal = settings: 10 µM unless noted
# CAKI-1 renal = settings: 10 µM unless noted
# CCRF-CEM leukemia = settings: 10 µM unless noted
# MOLT-4 leukemia = settings: 10 µM unless noted
# A498 renal = settings: 10 µM unless noted
Structure (SMILES),growth (HCT-15 colon),growth (HT29 colon),growth (SNB-75 CNS),growth (SNB-19 CNS),growth (U251 CNS),growth (PC-3 prostate),growth (SK-MEL-5 melanoma),growth (UACC-62 melanoma),growth (LOX IMVI melanoma),growth (SK-MEL-28 melanoma),growth (SK-MEL-2 melanoma),growth (EKVX NSCLC),growth (SN12C renal),growth (UO-31 renal),growth (TK-10 renal),growth (ACHN renal),growth (CAKI-1 renal),growth (CCRF-CEM leukemia),growth (MOLT-4 leukemia),growth (A498 renal)
CC(N)C(Cc1ccc(Cl)cc1)c1ccc(Cl)cc1 (stereo not drawn),69.3%,-21.9% (active),48.6%,82.4%,5.91% (active),37.5%,90.1%,92.4%,74.3%,62.6%,-58% (active),83.7%,87%,55.8%,45.5%,80.5%,59.6%,65.6%,34.9%,
COc1ccc2c(CCCc3ccc(Cl)cc3Cl)c3[n+](cc2c1OC)CCc1cc2c(cc1-3)OCO2,24.4%,-15.6% (active),15.2%,16.7%,3.76% (active),-14.2% (active),-99.6% (active),-68.2% (active),-80.3% (active),-35.6% (active),-22.8% (active),23.1%,-24.9% (active),25.4%,0.636% (active),21.9%,71.9%,5.42% (active),-9.91% (active),
COc1cnc2c(c1)C(=O)c1c-2n(CCCN2CCC(N)CC2)c(=O)c2cc([N+](=O)[O-])ccc12,49%,36.5%,60.9%,39.8%,39.4%,40.7%,72.4%,49.8%,21.2%,116%,109%,75.7%,21.6%,63.7%,82.6%,19.8%,45.2%,1.69% (active),0.263% (active),62.6%
CCNCCNc1cc(-c2ccc(Cl)c(Cl)c2)c(C#N)c2nc3ccccc3n12,-84% (active),-87.3% (active),-88.4% (active),-74.2% (active),-95.5% (active),-83% (active),-93.5% (active),-74.2% (active),-93.4% (active),-81% (active),-83.1% (active),-80% (active),-68.9% (active),-84% (active),-84.3% (active),-90.5% (active),-95.4% (active),-30.3% (active),-43.4% (active),-76.6% (active)
COc1ccc2c(CCC(c3ccccc3)c3ccccc3)c3[n+](cc2c1OC)CCc1cc2c(cc1-3)OCO2,47.1%,6.26% (active),37.1%,20.6%,10.5%,-39.8% (active),-99.6% (active),-43.5% (active),-58.5% (active),3.87% (active),-15% (active),24.7%,0.0445% (active),45.6%,8.09% (active),23.4%,60.2%,6.45% (active),-10.1% (active),
CCc1nc2cc(/C=C/C(=O)NO)ccc2c(=O)n1CCc1ccc(OC)cc1,25.2%,6.61% (active),24.1%,35.9%,16.5%,22.9%,0.923% (active),-5.16% (active),-21.8% (active),30%,47.4%,40.8%,24.9%,20.6%,2.16% (active),9.54% (active),13.4%,10.2%,5.41% (active),-4.17% (active)
Cc1ccc(-c2nc3ccc(Cl)cn3c2NC2CCCCC2)o1,66.8%,48.4%,83.5%,97.4%,86.8%,45.4%,66.4%,72.4%,103%,100%,88.9%,80.7%,87.3%,58.5%,87.9%,83.1%,60.6%,79.8%,43.4%,53.3%
CCc1nc2cc(F)c(/C=C/C(=O)NO)cc2c(=O)n1CCc1ccccc1,24.4%,13.2%,34.8%,30.2%,7.95% (active),22.6%,4.25% (active),-21.7% (active),-33.9% (active),19.4%,9.96% (active),25.7%,13.6%,-15% (active),1.94% (active),3.69% (active),0.745% (active),3.07% (active),3.34% (active),-14.1% (active)
CC(C)[C@@H](C)/C=C/[C@@H](C)[C@H]1CCC2=C3C=CC4=CC(=O)CC[C@]4(C)[C@H]3CC[C@@]21C,99.7%,74.3%,96.7%,100%,88.7%,62.8%,89.5%,94.9%,101%,113%,101%,99.1%,101%,92%,87.8%,109%,93.9%,82.2%,85.5%,
COc1cnc2c(c1)C(=O)c1c-2n(CCCn2ccnc2)c(=O)c2cc(Cl)ccc12,28.9%,-31.5% (active),19%,20.2%,-31% (active),24.8%,-49.9% (active),-43.1% (active),-52.5% (active),52.2%,50%,40.2%,10%,-0.232% (active),45.9%,-3.65% (active),11.9%,-11.9% (active),-23.6% (active),-41.2% (active)
COc1ccc(-c2nocc2-c2cc(OC)c(OC)c(OC)c2)cc1,9.74% (active),0.361% (active),32.8%,34.9%,19.1%,29%,7.25% (active),13%,43.5%,49.8%,41.5%,54.2%,50%,36.3%,67.3%,39.6%,31.2%,22.7%,20.4%,
CCc1nc2ccc(Cc3ccc(C(=O)NO)cc3)cc2c(=O)n1CCc1ccccc1,-43.2% (active),-40.8% (active),-20.8% (active),-44.9% (active),-71.4% (active),-66.5% (active),-65.6% (active),-57.7% (active),-76.2% (active),-36% (active),-33.4% (active),-23.3% (active),-20.5% (active),-63.4% (active),-29.7% (active),-35.3% (active),-37% (active),2.95% (active),-18.7% (active),-75.9% (active)
CC(=O)Oc1ccccc1C(=O)N=C1[Se]CCN1C(=O)c1ccccc1OC(C)=O,-36.1% (active),0.805% (active),-65.2% (active),-48.8% (active),-63.6% (active),-49.7% (active),-57.6% (active),-57.8% (active),-49% (active),-27.9% (active),-18.4% (active),-39% (active),-30% (active),-91% (active),-72.3% (active),-91.5% (active),-97.7% (active),18.6%,6.05% (active),-94% (active)
Cc1nn(-c2nc3ccccc3[nH]2)c2c1C(c1ccc(O)cc1)CC(=O)N2 (stereo not drawn),70.6%,83.9%,27.8%,84.1%,76.4%,77.7%,85.3%,84.9%,85.2%,80.4%,51%,109%,101%,69.3%,86.9%,97%,89.9%,17.7%,-14.4% (active),
CC1(C=O)NC(=O)NC1=O (stereo not drawn),101%,99.2%,92.8%,103%,82%,88%,102%,99.2%,100%,112%,106%,99.6%,97.8%,96%,100%,104%,98.6%,95.7%,89.9%,
N#Cc1c(-c2ccc(C(F)(F)F)cc2)c(F)c(NCCC2CCC(O)C2)n2c1nc1ccccc12 (stereo not drawn),49.6%,17.8%,68%,78.3%,61.4%,37.8%,61.8%,72.7%,6.38% (active),61.8%,101%,43.8%,49.1%,52.6%,83.6%,61.2%,26.6%,17.9%,45.9%,35.4%
